We go through seven compounds from PubChem BioAssay (Tox21).

Structures are written as SMILES. Values without a mark were called inactive. Records with an inconclusive call do not appear. The source made the active and inactive calls. Unless noted, calls follow the shape of the dose curve; as a rule, active = well fitted curve in the direction sought with a large enough effect in the repeat runs; inconclusive = weak or mixed curves; inactive = no such curve, though single readings can be large; an effect the other way counts as inactive or inconclusive.

Experiment [1] is described as follows: qHTS assay to identify small molecule agonists of the hypoxia (HIF-1) signaling pathway - cell viability counter screen (AID 1224844; calls by dose curve; also: nearly all actives have a fitted effect of over 50% in size). The method in brief: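 In this counter screen, HRE-bla ME-180 cell viability after 17 hrs of compound exposure at 37C was read by CellTiter-Glo luminescence, multiplexed with the beta-lactamase reporter measurement.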
(In general: qHTS replaces the single test concentration by a dilution series.)

Experiment [2] can be described thus: qHTS assay to identify small molecule agonists of H2AX (AID 1224845; active = well fitted activation curve with a large enough effect in the signal ratio in the repeat runs, not every such curve was filed as active; the % refers to the signal ratio). A digest of the protocol:
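Wild-type CHO-K1 cells, plated overnight, exposed 3hr at 37C to 15 concentrations (0.76% DMSO final). Lysed, then HTRF anti-pH2AX (S139) cryptate and anti-H2AX-d2 antibodies, 24 hr room temperature; 665/620 nm emission read.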

Experiment [3] in a line: qHTS assay to identify small molecule agonists of the hypoxia (HIF-1) signaling pathway (AID 1224846; active = well fitted activation curve with a large enough effect in the signal ratio in the repeat runs, not every such curve was filed as active; the % refers to the signal ratio). A digest of the protocol: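 ME-180 HRE-bla reporter cells; compounds in DMSO, 17 h at 37C; read-out beta-lactamase via CCF4-AM FRET.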
A short description of experiment [4]: qHTS assay to identify small molecule agonists of H2AX - cell viability counter screen (AID 1224847; calls by dose curve; also: top concentration of the series differs between compounds; nearly all actives have a fitted effect of over 30% in size). The method in brief: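 Counter-screen for viability: CellTiter-Glo ATP luminescence read after 3 h compound treatment (15-point titration, 0.76% DMSO final) of CHO-K1 cells at 37C, with 30 min room-temperature reagent incubation.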
A short description of experiment [5]: qHTS assay to identify small molecule agonists of the estrogen related receptor (ERR) signaling pathway from Tox21 library (AID 1224849; calls by dose curve; also: nearly all actives have a fitted effect of over 15% in size). The conditions noted are these: ERR reporter cell line, ONE-Glo luciferase, 18 h; at 92.4 µM (top of the series) unless noted. The method in brief:
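Luciferase activity in ERR pathway reporter cells served as the agonist readout; exposure lasted 18 h at 37 C, with ONE-Glo detection after 30 min at room temperature.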

Experiment [6] in a line: qHTS RealTime-Glo MT Cell Viability Assay in HepG2 cells - 24 hour (AID 1224867). Also: nearly all actives have a fitted effect of over 50% in size. The method in brief:
(§1)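 HepG2 cells (600/well) were dispensed with RealTime-Glo reagents, incubated 5 h at 37 °C, then treated with compounds in DMSO for up to 40 h. Nonlytic NanoLuc luminescence reflecting viable cells was read at each stated time point.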

Experiment [7] is described as follows: qHTS RealTime-Glo MT Cell Viability Assay in HEK293 cells - 32 hour (AID 1224868). Also: top concentration of the series differs between compounds; nearly all actives have a fitted effect of over 50% in size. A digest of the protocol:
(§2)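 HEK293 cells seeded with NanoLuc/prosubstrate reagent, rested 5 h at 37 C, then dosed and kept at 37 C up to 40 h. Nonlytic real-time luminescence from viable cells read at 0, 8, 16, 24, 32 and 40 h.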

Experiment [8] is described as follows: A CellTox Green Cytotoxicity Assay to monitor cytotoxicity in HEK293 cells - 0 hour (AID 1224869). Also: nearly all actives have a fitted effect of over 50% in size. The method in brief:
(§3)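 Real-time, in one plate: 600 HEK293 cells/well with dead-cell DNA dye, pinned compound after 5 h, 37 C incubation over 40 h; viable cells give no appreciable fluorescence.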

Experiment [9] in a line: qHTS RealTime-Glo MT Cell Viability Assay in HepG2 cells - 40 hour (AID 1224870). Also: nearly all actives have a fitted effect of over 50% in size. A digest of the protocol:
(§4)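 HepG2 cells (600/well) mixed with RealTime-Glo MT reagent, settled 5 h at 37 C/5% CO2 before compound addition. Nonlytic NanoLuc luminescence from viable-cell prosubstrate reduction read repeatedly during 40 h treatment at 37 C.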

The nature of experiment [10]: A CellTox Green Cytotoxicity Assay to monitor cytotoxicity in HEK293 cells - 40 hour (AID 1224871). Also: nearly all actives have a fitted effect of over 45% in size. A digest of the protocol: as §3
The nature of experiment [11]: qHTS RealTime-Glo MT Cell Viability Assay in HEK293 cells - 16 hour (AID 1224872). A digest of the protocol: as §2
A short description of experiment [12]: qHTS RealTime-Glo MT Cell Viability Assay in HepG2 cells - 8 hour (AID 1224873). Also: nearly all actives have a fitted effect of over 55% in size. The method in brief:
as §4

A short description of experiment [13]: qHTS RealTime-Glo MT Cell Viability Assay in HEK293 cells - 40 hour (AID 1224874). Also: nearly all actives have a fitted effect of over 50% in size. Particulars: RealTime-Glo luminescence; max response: active compounds read low. The method in brief: (§5)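 Kinetic, non-lysing viability readout. Seed HEK293 (600/well) with reagent, incubate 5 h at 37 C/5% CO2, pin 23 nL compound in DMSO, incubate at 37 C, read luminescence at 0, 8, 16, 24, 32, 40 h.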

Experiment [14] is described as follows: A CellTox Green Cytotoxicity Assay to monitor cytotoxicity in HEK293 cells - 24 hour (AID 1224875). Also: nearly all actives have a fitted effect of over 45% in size. The method in brief: as §3
A short description of experiment [15]: A CellTox Green Cytotoxicity Assay to monitor cytotoxicity in HepG2 cells - 16 hour (AID 1224876). Also: nearly all actives have a fitted effect of over 45% in size. A digest of the protocol: (§6)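 Cytotoxicity was tracked as dead-cell DNA fluorescence in HepG2 cells treated with test compounds at 37 C; each time-point value comes from one kinetic series spanning 0, 8, 16, 24, 32 and 40 h.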
A short description of experiment [16]: A CellTox Green Cytotoxicity Assay to monitor cytotoxicity in HepG2 cells - 24 hour (AID 1224878). Also: nearly all actives have a fitted effect of over 45% in size. The method in brief: as §6
Experiment [17] is described as follows: A CellTox Green Cytotoxicity Assay to monitor cytotoxicity in HepG2 cells - 40 hour (AID 1224879). Also: nearly all actives have a fitted effect of over 40% in size. Also: potency is read from the fitted curve at half-maximal effect. A digest of the protocol: as §6
Experiment [18] in a line: qHTS RealTime-Glo MT Cell Viability Assay in HEK293 cells - 0 hour (AID 1224880). A digest of the protocol: as §5
Experiment [19] in a line: qHTS assay to identify small molecule antagonists of the estrogen related receptor (ERR) signaling pathway from Tox21 library (AID 1224848). Also: nearly all actives have a fitted effect of over 50% in size. A digest of the protocol:
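Compounds dissolved in DMSO are pin-transferred onto ERR reporter cells (2,000 per well) that have settled for 6 h at 37 C. Plates then incubate 18 h at 37 C before ONE-Glo luciferase reagent and a luminescence read 30 min later.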

Experiment [20] in a line: qHTS RealTime-Glo MT Cell Viability Assay in HepG2 cells - 32 hour (AID 1224877). Also: nearly all actives have a fitted effect of over 55% in size. A digest of the protocol: as §1
% is scaled to controls: 0 for no effect and ±100 for the full control effect.

In the case of `CC(Cc1ccc2c(c1)OCO2)NO` (stereo not drawn), the Potency entry in [1], in experiment [2], in [3], in [4], in experiment [6] and in experiment [7] was “inactive” each time. Further, the Potency result in experiment [8], in experiment [9], in [10], in experiment [11], in [12] and in experiment [14] was “inactive” in each case. The Potency entry in experiment [15], in experiment [16], in [17] and in [18] was “inactive” each time. In addition, in experiment [5], the activity change, positive = activation was -3.14%. Besides, in experiment [13], the max response was 0.458%.

Turning to `CSSC`, the Potency entry in experiment [1], in [2], in experiment [3], in experiment [4], in experiment [19] and in [6] was “inactive” each time. In addition, the Potency entry in experiment [8], in experiment [9], in [10], in [11], in [12] and in experiment [15] was “inactive” in each case. The Potency entry in [20], in experiment [16] and in [18] was “inactive” each time. Besides, in experiment [5], the activity change, positive = activation was -6.7%. The Potency in experiment [17] is 7.86 µM (active).

`O=NN(CCO)CCO`: the Potency result in [1], in experiment [2], in experiment [3], in experiment [4], in [6] and in [7] was “inactive” in each case. In addition, the Potency entry in experiment [8], in experiment [9], in [10], in experiment [11], in [12] and in [14] was “inactive” throughout. The Potency result in experiment [15], in [20], in experiment [17] and in experiment [18] was “inactive” in each case. Further, in experiment [5], the activity change, positive = activation is 1.69%. The max response in [13] was 7.2%.

Consider `CC(C)NCC(O)c1ccccc1Cl` (stereo not drawn), for which the Potency result in [1], in experiment [2], in experiment [3], in experiment [4], in [19] and in experiment [6] was “inactive” throughout. The Potency result in experiment [7], in experiment [8], in experiment [9], in [10], in experiment [11] and in [12] was “inactive” in each case. The Potency entry in experiment [14], in [15], in [20], in experiment [16] and in [17] was “inactive” throughout. Further, in [5], the activity change, positive = activation is 0.518% [at 42.5 µM]. The max response in [13] is 1.74%.

In the case of `Cc1ccn2nc(S(=O)(=O)Nc3c(F)cccc3F)nc2n1`, the Potency entry in experiment [1], in experiment [2], in [3], in experiment [4], in [19] and in [6] was “inactive” throughout. Besides, the Potency entry in experiment [7], in [8], in [9], in experiment [10], in [11] and in experiment [12] was “inactive” in each case. The Potency result in experiment [14], in [15], in experiment [20], in experiment [16], in experiment [17] and in experiment [18] was “inactive” throughout. Further, the activity change, positive = activation in experiment [5] was 1.87%. Moreover, the max response in experiment [13] was 12.5%.

Turning to `S=C=Nc1ccccc1`, the Potency entry in experiment [1], in experiment [2], in [3], in [4], in experiment [6] and in experiment [7] was “inactive” throughout. The Potency result in experiment [8], in experiment [9], in experiment [10], in [11], in [12] and in experiment [14] was “inactive” each time. Further, the Potency result in experiment [15], in experiment [20], in [16] and in experiment [17] was “inactive” throughout. Also, in experiment [13], the max response was -7.14%.

In the case of `O=C(CCCCl)c1ccc(F)cc1`, the Potency result in experiment [1], in experiment [2], in experiment [3], in [4], in experiment [19] and in experiment [6] was “inactive” in each case. Also, the Potency result in [7], in [8], in [9], in experiment [10], in experiment [11] and in experiment [12] was “inactive” throughout. For the same compound, the Potency result in experiment [14], in experiment [15], in [20], in experiment [16] and in [17] was “inactive” throughout. In addition, in experiment [5], the activity change, positive = activation is 7.87% [at 42.5 µM]. Also, in experiment [13], the max response was -0.41%.
